We go through 8 compounds from PubChem BioAssay (NCI).

About 83,000 compounds went through this panel and 20% of them were active in at least one assay; those are over-represented in the sample as a whole.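 Note: values are percent growth. 100 is the growth of untreated cells, values between 100 and 0 indicate rising inhibition; between -100 and 0 indicates cell death.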 Values without a mark were called inactive. The source made the active and inactive calls. The calls were made as follows: active = growth percent below 10; inactive = the rest.

Common to all, as to experiment: NCI-60 one-dose screen, 48 h (100 = growth as untreated, 0 = no growth, -100 = all killed)
The test system of one test is NCI-H23 lung. To be noted: 10 µM unless noted.
In another test the test system is NCI-H226 lung. Particulars: 10 µM unless noted.
The next test relates to NCI-H322M lung. To be noted: 10 µM unless noted.
Another test deals with HOP-62 NSCLC. To be noted: 10 µM unless noted.
Another test deals with NCI-H460 lung. To be noted: 10 µM unless noted.
Another test deals with HOP-92 NSCLC. To be noted: 10 µM.
For a further test, the system named is NCI-H522 lung. Particulars: 10 µM unless noted.
For the next test, the system named is A549/ATCC NSCLC. Particulars: 10 µM unless noted.
A further test deals with 786-0 renal. To be noted: 10 µM unless noted.
For a further test, the system named is COLO 205 colon. To be noted: 10 µM unless noted.
The next test relates to DU-145 prostate. Particulars: 10 µM unless noted.
Another test relates to K-562 leukemia. To be noted: 10 µM unless noted.
The next test concerns MALME-3M melanoma. Particulars: 10 µM unless noted.
In another test the test system is MDA-MB-231 breast. To be noted: 10 µM unless noted.
For the next test, the system named is RXF 393 renal. Particulars: 10 µM unless noted.
The test system of the next test is SF-268 CNS. To be noted: 10 µM unless noted.
A further test has as its system SF-295 CNS. To be noted: 10 µM unless noted.
The test system of a further test is SF-539 CNS. To be noted: 10 µM unless noted.
The subject of a further test is UACC-257 melanoma. Particulars: 10 µM unless noted.

For the compound `COc1ccc(N2C(=O)c3cc(Cl)ccc3NC2SCc2ccccc2)cc1` (stereo unspecified), the growth is 97% in the test on NCI-H23 lung; 96.2% in the test on NCI-H226 lung; 97.1% in the test with NCI-H322M lung; 102% in the test with HOP-62 NSCLC; 109% in the test with NCI-H460 lung; 92.1% in the test with HOP-92 NSCLC. Moreover, the growth was 87.4% in the test with NCI-H522 lung; 91.5% with A549/ATCC NSCLC; 92% in the test with 786-0 renal; 114% with COLO 205 colon; 106% in the test on DU-145 prostate; 88.9% in the test on K-562 leukemia. For the same compound, the growth in the test with MALME-3M melanoma is 99.2%; in the test on MDA-MB-231 breast it was 85.1%; in the test with RXF 393 renal, 101%; in the test on SF-268 CNS it was 98.3%; in the test on SF-295 CNS, 102%; in the test on SF-539 CNS, 98.7%. In addition, in the test with UACC-257 melanoma, the growth is 97.7%.
For the compound `COc1ccc([C@@H]2c3[nH]c4ccccc4c3C[C@H]3C(=O)N(C4CCN(CC5CCCCC5)CC4)CC(=O)N23)c(OC)c1`, the growth with NCI-H23 lung was 93.3%; in the test on NCI-H226 lung, 74.1%; in the test with NCI-H322M lung, 90.3%; in the test with HOP-62 NSCLC, 72.9%; in the test on NCI-H460 lung, 82.5%; with HOP-92 NSCLC it was 51.3%. Further, the growth is 85.2% with NCI-H522 lung; 72.2% in the test on A549/ATCC NSCLC; 70.5% with 786-0 renal; 51.2% with COLO 205 colon; 80.8% in the test on DU-145 prostate; 22% with K-562 leukemia. Further, the growth with MALME-3M melanoma is 95.7%; in the test on MDA-MB-231 breast, 75.5%; in the test on RXF 393 renal, 28.7%; in the test with SF-268 CNS, 67.2%; in the test on SF-295 CNS, 98.6%; in the test on SF-539 CNS, 78.6%. Besides, the growth in the test on UACC-257 melanoma was 84.8%.
For the compound `CCn1c(SCC(=O)Nc2cccc(C(=O)/C=C/c3ccc(C)cc3)c2)nc2ccccc2c1=O`, the growth with NCI-H23 lung is 76.9%; in the test with NCI-H226 lung it was 73.4%; in the test with NCI-H322M lung it was 86.7%; in the test on HOP-62 NSCLC it was 108%; in the test on NCI-H460 lung it was 98.2%; in the test on HOP-92 NSCLC it was 77.7%. Further, the growth was 81.1% in the test with NCI-H522 lung; 68% in the test with A549/ATCC NSCLC; 93.6% with 786-0 renal; 122% with COLO 205 colon; 77.2% in the test with DU-145 prostate; 55.4% in the test with K-562 leukemia. Further, the growth in the test on MALME-3M melanoma was 103%; in the test on MDA-MB-231 breast, 92.1%; with SF-268 CNS, 87.2%; in the test with SF-295 CNS, 104%; in the test on SF-539 CNS, 86.5%; with UACC-257 melanoma it was 105%.
Turning to `C#CCNC1CCC(c2csc(C#C)n2)=C1C` (stereo unspecified), the growth with NCI-H23 lung is -39.4% (active); in the test with NCI-H226 lung it was 75.4%; in the test with NCI-H322M lung it was 90.8%; with HOP-62 NSCLC, 28.2%; with NCI-H460 lung it was 98.9%; in the test with HOP-92 NSCLC, -50.6% (active). The growth with NCI-H522 lung was 49.7%; in the test with A549/ATCC NSCLC, 96.2%; with 786-0 renal it was 17.1%; with COLO 205 colon it was 105%; in the test with DU-145 prostate it was 67.6%; in the test with K-562 leukemia, 63%. Also, the growth was -78.3% (active) with MALME-3M melanoma; 8.61% (active) in the test with MDA-MB-231 breast; 117% with RXF 393 renal; 78.1% in the test with SF-268 CNS; -28.2% (active) in the test on SF-295 CNS; -92.4% (active) in the test on SF-539 CNS. Moreover, the growth in the test on UACC-257 melanoma is 80.1%.
As to `O=C(Cn1cc(-c2ccccc2)nn1)Nc1nc(-c2ccc(Cl)cc2)cs1`, the growth with NCI-H23 lung was 97.7%; in the test on NCI-H226 lung, 106%; in the test with NCI-H322M lung it was 100%; in the test on HOP-62 NSCLC, 108%; in the test on NCI-H460 lung it was 109%; in the test on HOP-92 NSCLC, 130%. Moreover, the growth was 88.2% in the test on NCI-H522 lung; 103% in the test on A549/ATCC NSCLC; 88.6% with 786-0 renal; 117% with COLO 205 colon; 108% in the test with DU-145 prostate; 98% with K-562 leukemia. The growth in the test on MALME-3M melanoma is 90.4%; in the test with MDA-MB-231 breast it was 104%; with RXF 393 renal it was 135%; in the test with SF-268 CNS, 113%; in the test on SF-295 CNS, 77.7%; in the test on SF-539 CNS, 108%. Further, the growth with UACC-257 melanoma is 98.9%.
As to `COc1ccc(S(=O)(=O)NCCCNc2nccc(-c3[nH]c(-c4ccccc4)nc3-c3ccc(Cl)c(O)c3)n2)cc1`, the growth in the test with NCI-H23 lung is 83.4%; in the test on NCI-H226 lung, 103%; in the test with NCI-H322M lung it was 96.5%; in the test on HOP-62 NSCLC, 91.7%; in the test with NCI-H460 lung, 85.6%; with HOP-92 NSCLC, 114%. Further, the growth with NCI-H522 lung was 69.1%; in the test on A549/ATCC NSCLC it was 102%; with 786-0 renal, 125%; in the test on COLO 205 colon, 86.3%; in the test on DU-145 prostate it was 89.3%; with K-562 leukemia, 55.2%. Also, the growth was -7% (active) in the test on MALME-3M melanoma; 61.4% in the test on MDA-MB-231 breast; 140% with RXF 393 renal; 92% in the test on SF-268 CNS; 96.4% with SF-295 CNS; 101% with SF-539 CNS. The growth in the test with UACC-257 melanoma is 23.6%.
Take `NS(=O)(=O)c1ccc(Nc2nc(N/N=C/c3ccc(Cl)cc3)nc(Nc3ccccc3)n2)cc1`: the growth in the test on NCI-H23 lung was 87.1%; in the test on NCI-H226 lung, 81.4%; in the test on NCI-H322M lung it was 93.1%; in the test with HOP-62 NSCLC, 83.1%; with NCI-H460 lung, 72.2%; with HOP-92 NSCLC, 91%. For the same compound, the growth in the test with NCI-H522 lung is 79.1%; with A549/ATCC NSCLC it was 62.6%; with 786-0 renal, 40.3%; in the test with COLO 205 colon, 73.8%; with DU-145 prostate it was 72.7%; in the test on K-562 leukemia, 59.9%. Also, the growth in the test with MALME-3M melanoma was 88.3%; with MDA-MB-231 breast it was 86.7%; with RXF 393 renal, -11.5% (active); with SF-268 CNS, 73.7%; in the test with SF-295 CNS it was 58.6%; in the test with SF-539 CNS, 53.8%. The growth in the test on UACC-257 melanoma was 89.5%.
`CCN(CC)c1cn(-c2ccc(S(N)(=O)=O)cc2)nn1`: the growth with NCI-H23 lung was 109%; in the test with NCI-H226 lung, 109%; in the test on NCI-H322M lung, 110%; in the test with HOP-62 NSCLC, 112%; in the test with NCI-H460 lung, 106%; with HOP-92 NSCLC, 99%. Further, the growth is 92.9% in the test on NCI-H522 lung; 105% in the test with A549/ATCC NSCLC; 106% with 786-0 renal; 109% in the test on COLO 205 colon; 105% in the test on DU-145 prostate; 91.6% in the test with K-562 leukemia. In addition, the growth in the test with MALME-3M melanoma was 103%; in the test on MDA-MB-231 breast, 102%; in the test with RXF 393 renal, 114%; in the test with SF-268 CNS, 101%; in the test with SF-295 CNS it was 101%; with SF-539 CNS, 99.6%. Also, the growth in the test on UACC-257 melanoma is 99.7%.
